One may read the inhibition as the change of the read-out against control, counted positive when it falls.

SMILES strings stand for the structures. In all, about 360,000 compounds went through this assay and about 350 (0.097%) were called active. The sample as a whole holds a higher share of actives than the screen did. A number with no mark means an inactive call. No stated cut-off is given here; in the data, active means inhibition above about 16% (passing the limit was not always enough); inconclusive means no clear call, values can overlap the other calls; inactive means below that.

The test system of this test is UDP-N-acetylbacillosamine N-acetyltransferase PglD (Campylobacter jejuni). The experiment in a line: C. jejuni PglD acetyltransferase inhibitors, primary screen, biochemical, DTNB colorimetric, single point (AID 602405). As to conditions: purified PglD enzyme, DTNB colorimetric CoA detection; at 12.5 µM; active compounds read high.
For the compound `O=C(Cc1ccncc1)N1CCCCN2[C@@H](CO)[C@H](c3ccc(-c4ccncc4)cc3)[C@@H]2C1`, the inhibition was 18.4% (active).
The value for `O=C(O)[C@H]1[C@H](CO)[C@H]2Cn3c(cccc3=O)[C@@H]1N2C(=O)c1ccccc1` was 3.27%; that for `CC(=CCOc1ccc2ccc(=O)oc2c1)C1=CC(=O)C(C)(C)O1` was 2.27%.
Under `COC(=O)[C@H]1[C@H](CO)[C@H]2Cn3c(ccc(-c4ccccc4F)c3=O)[C@@H]1N2C(=O)C1CCC1` stands -2.57%.
For `c1ccc2sc(N3CCNCC3)nc2c1`, the inhibition is 53.7% (active).
For the compound `C[C@H](CO)N1C[C@H](C)[C@H](CN(C)C(=O)Oc2ccc3ccccc3c2)OCc2cnnn2CCCC1=O`, the inhibition is -0.0925%.
The value for `c1ccc2sc(C3CCCNC3)nc2c1` (stereo not given) was 3.32%.
For `COc1ccc(-c2ccc([C@H]3[C@H](CO)N4CCCCN(C(=O)Cc5ccncc5)C[C@@H]34)cc2)cc1`, the inhibition was 2.61%.
Consider `COC(=O)[C@H]1[C@H](CO)[C@H]2Cn3c(cccc3=O)[C@H]2N1CC1CC1`, for which the inhibition was 3.33%.
Take `C/C=C/c1ccc([C@H]2[C@H](CO)N3CCCCN(C(=O)Cc4ccncc4)C[C@@H]23)cc1`: the inhibition was 4.91%.

Source of the values: PubChem BioAssay AID602405 (Broad Institute, 2012).
